Where two headings read alike, the source gives them in different places.

What all share (set-up): species or system human, MV4-11 + K-562 + COLO205 + SK-N-BE2 + OVCAR-8
Experiment [1] has as its system AURKB. The note with it: read-out: apparent Kd, n = 1.
Experiment [2] relates to DDR1. The settings on record: read-out: apparent Kd; compound concentrations:100 nM and 1000 nM (sheet 'Samples'); n = 1.
Experiment [3] has as its system DDR2. The settings on record: read-out: apparent Kd; compound concentrations:100 nM and 1000 nM (sheet 'Samples'); n = 1.
The test system of experiment [4] is EPHA7. The settings on record: read-out: apparent Kd; compound concentrations:100 nM and 1000 nM (sheet 'Samples'); n = 1.
Experiment [5] has as its system EPHB6. The settings on record: read-out: apparent Kd; compound concentrations:100 nM and 1000 nM (sheet 'Samples'); n = 1.
Experiment [6] has as its system FLT3. The settings on record: read-out: apparent Kd; compound concentrations:100 nM and 1000 nM (sheet 'Samples'); n = 1.
The test system of experiment [7] is FLT4. The settings on record: read-out: apparent Kd; compound concentrations:100 nM and 1000 nM (sheet 'Samples'); n = 1.
The test system of experiment [8] is JAK2. The note with it: read-out: apparent Kd; compound concentrations:100 nM and 1000 nM (sheet 'Samples'); n = 1.
For experiment [9], the system named is RET. The note with it: read-out: apparent Kd; compound concentrations:100 nM and 1000 nM (sheet 'Samples'); n = 1.
The test system of experiment [10] is BMPR2. The note with it: read-out: apparent Kd; compound concentrations: 100 nM and 1000 nM (sheet 'Samples'), CATDS: 6.92108143191002E-2; n = 1.
For experiment [11], the system named is CDC7. The note with it: read-out: apparent Kd; compound concentrations: 100 nM and 1000 nM (sheet 'Samples'), CATDS: 7.2811960251287902E-2; n = 1.
Experiment [12] concerns CLK1. The settings on record: read-out: apparent Kd; compound concentrations: 100 nM and 1000 nM (sheet 'Samples'), CATDS: 6.6251473023667004E-2; n = 1.
The test system of experiment [13] is CLK4. The note with it: read-out: apparent Kd; compound concentrations: 100 nM and 1000 nM (sheet 'Samples'), CATDS: 8.9206642022587504E-2; n = 1.
Experiment [14] concerns CSNK2A1;CSNK2A3. The settings on record: read-out: apparent Kd; compound concentrations: 100 nM and 1000 nM (sheet 'Samples'), CATDS: 8.9230390485803696E-2; n = 1.
Experiment [15] deals with CSNK2A2. The note with it: read-out: apparent Kd; compound concentrations: 100 nM and 1000 nM (sheet 'Samples'), CATDS: 7.4198005881570203E-2; n = 1.
Experiment [16] relates to GAK. The settings on record: read-out: apparent Kd; compound concentrations: 100 nM and 1000 nM (sheet 'Samples'), CATDS: 0.232195819387676; n = 1.
For experiment [17], the system named is JAK1. The note with it: read-out: apparent Kd; compound concentrations: 100 nM and 1000 nM (sheet 'Samples'), CATDS: 8.5496102279709801E-2; n = 1.
Experiment [18] has as its system PI4KB. The settings on record: read-out: apparent Kd; compound concentrations: 100 nM and 1000 nM (sheet 'Samples'), CATDS: 0.18235028668709399; n = 1.
Experiment [19] concerns PIK3C2B. The settings on record: read-out: apparent Kd; compound concentrations: 100 nM and 1000 nM (sheet 'Samples'), CATDS: 7.7184460843741698E-2; n = 1.
Experiment [20] relates to RIOK2. The note with it: read-out: apparent Kd; compound concentrations: 100 nM and 1000 nM (sheet 'Samples'), CATDS: 5.9872886906535798E-2; n = 1.
For experiment [21], the system named is TNIK. The settings on record: read-out: apparent Kd; compound concentrations: 100 nM and 1000 nM (sheet 'Samples'), CATDS: 7.3078421719639103E-2; n = 1.
In experiment [22] the test system is BMP2K. The settings on record: read-out: apparent Kd; compound concentrations:100 nM and 1000 nM (sheet 'Samples'); n = 1.
Experiment [23] deals with MAP3K1. The note with it: read-out: apparent Kd; compound concentrations:100 nM and 1000 nM (sheet 'Samples'); n = 1.
Experiment [24] relates to MAP4K5. The settings on record: read-out: apparent Kd; compound concentrations:100 nM and 1000 nM (sheet 'Samples'); n = 1.
In experiment [25] the test system is MAPK6. The note with it: read-out: apparent Kd; compound concentrations:100 nM and 1000 nM (sheet 'Samples'); n = 1.
The subject of experiment [26] is PIK3CD. The settings on record: read-out: apparent Kd; compound concentrations:100 nM and 1000 nM (sheet 'Samples'); n = 1.
For experiment [27], the system named is EIF2AK1. The settings on record: read-out: apparent Kd; compound concentrations: 100 nM and 1000 nM (sheet 'Samples'), CATDS: 0.39682644993145699; n = 1.
Experiment [28] concerns STK4. The settings on record: read-out: apparent Kd; compound concentrations: 100 nM and 1000 nM (sheet 'Samples'), CATDS: 0.27037703695169801; n = 1.
For experiment [29], the system named is CDC42BPB. The settings on record: read-out: apparent Kd; compound concentrations:100 nM and 1000 nM (sheet 'Samples'); n = 1.
The subject of experiment [30] is CDC42BPG. The settings on record: read-out: apparent Kd; compound concentrations:100 nM and 1000 nM (sheet 'Samples'); n = 1.
The subject of experiment [31] is PKN1. The note with it: read-out: apparent Kd; compound concentrations:100 nM and 1000 nM (sheet 'Samples'); n = 1.
Experiment [32] concerns PRKACA. The note with it: read-out: apparent Kd; compound concentrations:100 nM and 1000 nM (sheet 'Samples'); n = 1.
The test system of experiment [33] is PRKACB. The note with it: read-out: apparent Kd; compound concentrations:100 nM and 1000 nM (sheet 'Samples'); n = 1.
Experiment [34] deals with PRKG1. The note with it: read-out: apparent Kd; compound concentrations:100 nM and 1000 nM (sheet 'Samples'); n = 1.
The test system of experiment [35] is PRKX. The settings on record: read-out: apparent Kd; compound concentrations:100 nM and 1000 nM (sheet 'Samples'); n = 1.
Experiment [36] has as its system ROCK1. The settings on record: read-out: apparent Kd; compound concentrations:100 nM and 1000 nM (sheet 'Samples'); n = 1.
In experiment [37] the test system is ROCK2. The note with it: read-out: apparent Kd; compound concentrations:100 nM and 1000 nM (sheet 'Samples'); n = 1.
Experiment [38] concerns STK26. The note with it: read-out: apparent Kd; compound concentrations:100 nM and 1000 nM (sheet 'Samples'); n = 1.
The mark [39] stands for this setting: compound concentrations:100 nM and 1000 nM (sheet 'Samples').

Take `Nc1ncnc2occ(-c3ccc(NC(=O)Nc4cc(C(F)(F)F)ccc4F)cc3)c12` [GW770249A_KCGS]: the potency estimated from few doses is 1400 nM in experiment [1] (setting [39]); 122 nM in experiment [2]; 529 nM in [3]; 1760 nM in experiment [4]; 1000 nM in [5]; 215 nM in experiment [6]. Moreover, the potency estimated from few doses is 114 nM in experiment [7], 871 nM in [8] and 17.1 nM in [9].

For the compound `COC(=O)c1ccc2c(c1)C(=Cc1cc(Br)c(O)c(Br)c1)C(=O)N2` [GW405841X], the potency estimated from few doses in [10] is 1220 nM; in experiment [11] it was 1070 nM; in experiment [12], 1380 nM; in experiment [13] it was 668 nM; in experiment [14], 667 nM; in [15], 1020 nM. Moreover, the potency estimated from few doses in experiment [16] is 138 nM; in [17], 731 nM; in [18] it was 194 nM; in experiment [19], 924 nM; in experiment [20] it was 1910 nM; in experiment [21] it was 1060 nM.

As to `C[C@@H](Oc1cc(-n2cnc3ccc(OCC4CCN(C)CC4)cc32)sc1C(N)=O)c1ccccc1Cl` [GSK571989A], the potency estimated from few doses in experiment [22] is 1870 nM; in experiment [23], 1600 nM; in [24], 1670 nM; in [25], 1540 nM; in experiment [26], 185 nM.

Turning to `Cn1cc(-c2ccc3c(c2)CCN3C(=O)Cc2cccc(F)c2)c2c(N)ncnc21` [GSK2603358A], the potency estimated from few doses in experiment [1] (compound concentrations: 100 nM and 1000 nM (sheet 'Samples'), CATDS: 0.35952241449560002) is 1280 nM; in experiment [27] it was 1070 nM; in [28], 2430 nM.

On to `CC(C)NCC(Cc1ccccc1)NC(=O)c1cc(Br)c(-c2ccnc3[nH]ccc23)s1.CC(C)NCC(Cc1ccccc1)NC(=O)c1cc(Br)c(-c2ccnc3[nH]ccc23)s1.Cl.Cl` (stereo not shown) [GSK1383281A], for which the potency estimated from few doses was 950 nM in experiment [1] (setting [39]); 1320 nM in experiment [29]; 1360 nM in [30]; 840 nM in experiment [31]; 70.2 nM in [32]; 102 nM in experiment [33]. Also, the potency estimated from few doses in [34] was 13.6 nM; in experiment [35], 1100 nM; in [36], 43.1 nM; in experiment [37], 48 nM; in [38], 1940 nM.

Source of the values: paper PMC11062922 (Nature Chemical Biology, 2023).
